Here are results for 48 molecules from PubChem BioAssay AID652054 (National Center for Advancing Translational Sciences (NCATS), 2013).

In all, about 360,000 compounds went through this assay and about 9,100 (2.5%) were called active. About 4% were inconclusive and are not listed. Only a selection was taken, and actives are over-represented in it overall. Unmarked numbers belong to inactive results. Rule as the data show it: active = max response below about -50%; inconclusive = no clear call, values can overlap the other calls; inactive = above that.
% is scaled to controls: 0 for no effect and ±100 for the full control effect.

Chain of D(3) dopamine receptor (Homo sapiens) (P35462 whole entry, looked up): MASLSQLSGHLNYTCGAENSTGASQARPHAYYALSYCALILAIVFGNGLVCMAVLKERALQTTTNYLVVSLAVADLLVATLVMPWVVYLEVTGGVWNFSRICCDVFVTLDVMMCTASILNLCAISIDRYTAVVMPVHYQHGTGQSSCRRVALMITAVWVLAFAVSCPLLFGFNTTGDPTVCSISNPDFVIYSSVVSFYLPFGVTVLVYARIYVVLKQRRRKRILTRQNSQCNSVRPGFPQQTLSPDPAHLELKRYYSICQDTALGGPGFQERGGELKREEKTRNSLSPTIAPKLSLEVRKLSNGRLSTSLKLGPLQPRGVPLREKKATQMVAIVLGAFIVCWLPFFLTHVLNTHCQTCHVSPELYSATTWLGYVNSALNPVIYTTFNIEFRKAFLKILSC

The assay has as its target D(3) dopamine receptor (Homo sapiens) (UniProt P35462). Put plainly: qHTS of D3 Dopamine Receptor Antagonist: qHTS. To be noted: D3R cells, DiscoveRx beta-arrestin luminescence, antagonist mode; active compounds read low. An outline of the steps: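 Cells expressing the human receptor were seeded at 1500 cells/well, incubated overnight at 37 degrees C in 5% CO2, then exposed to library compounds with dopamine controls for 90 minutes at 37 degrees C before luminescent detection.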
As for `CN(C)Cc1ccccc1C1(O)c2ccccc2CSc2ccccc21` (stereo not drawn), the max response, negative = inhibition is -12.3%.
Turning to `COc1ccccc1NC(=O)CN1CCN(S(=O)(=O)c2ccc(Br)cc2)CC1`, the max response, negative = inhibition was -9.35%.
The same measure for `CCCc1c(-c2ccccc2F)ncn1Cc1ccccc1OC`: 2.92%; for `OC[C@@H]1CN(C2CCCC2)C[C@H](n2cnc3c(NC4CCC4)ncnc32)O1`: -7.86%; for `CCC1CCCCN1C(=S)Nc1ccc(C(C)=O)cc1` (stereo not drawn): 4%.
In the case of `CC(CNc1ccc([N+](=O)[O-])cc1)NC(=O)c1ccccc1Br` (stereo not drawn) it was 3.2%; in that of `CC(=O)N/C(=C\c1ccccc1)C(=O)OC(C)C(=O)N(C)c1ccccc1` (stereo not drawn), -13.3%.
As to `COc1ccc(C(C(=O)NCc2ccccc2)n2c(=O)c(-c3ccccc3)nc3ccccc32)cc1` (stereo not drawn), the max response, negative = inhibition is -3.74%.
In the case of `C/C(=N\NS(=O)(=O)c1cccc([N+](=O)[O-])c1)c1cc2ccccc2o1` it was -65.1% (active); in that of `Oc1ccc2ccccc2c1N=Nc1nccs1`, -67.4% (active); in that of `CCCS(=O)(=O)NC(=O)C1(C)CCN(C(=O)c2sccc2C)C1` (stereo not drawn), 18.5%.
For the molecule `CC1C(=O)N(Cc2cn(CC3CCCCC3)nn2)CCS(=O)(=O)N1Cc1ccc(-c2cccc(N(C)C)c2)cc1` (stereo not drawn), the max response, negative = inhibition was 0%.
With `Cc1cccc(S(=O)(=O)N(C)C[C@H]2OCc3cnnn3CCCC(=O)N([C@@H](C)CO)C[C@H]2C)c1`, the max response, negative = inhibition is 19.6%.
In the case of `CCCNC(=O)C1(C)CCN1C(=O)C1(c2ccccc2)CC1` (stereo not drawn) it was -7.67%; in that of `CC(C)NC(=O)Nc1ccc2c(c1)C(=O)N([C@H](C)CO)C[C@H](C)[C@@H](CN(C)Cc1ccc(C(F)(F)F)cc1)OCCCC[C@@H](C)O2`, -28.7%.
On to `CCc1ccc([C@@H]2CC(=O)[C@@H]3CN(S(=O)(=O)c4ccc(C)cc4)[C@H](c4ccc(Cl)cc4)C[C@@H]3N2S(=O)(=O)c2ccc(C)cc2)cc1`, for which the max response, negative = inhibition is 0%.
The same measure for `COc1ccc(-c2nc(CS(=O)(=O)CC(=O)NCc3cccc(Br)c3)c(C)o2)cc1`: 8.07%.
Take `Cc1nc2c(OCc3ccc(Cl)cc3Cl)cccn2c1N(C)CC1CC1`: the max response, negative = inhibition is -58.1% (active).
The same measure for `S=C1Nc2cc(Cl)ccc2Sc2ccccc21`: 4.03%.
In the case of `COc1ccc(NC(=O)C2CCC(CNC(=O)[C@@H]3Cc4ccccc4CN3)CC2)cc1` (stereo partly drawn) it was -8.86%; in that of `Cc1nccn1-c1ccc(NC(=O)[C@H]2O[C@@H](n3cnc4c(N)ncnc43)[C@H](O)[C@@H]2O)cc1`, 9.64%; in that of `Cc1ccc(-c2nc(CSCC(=O)NC3CCN(Cc4ccccc4)CC3)c(C)o2)cc1`, -76.3% (active).
The same measure for `CC1=C(C(=O)N2CCOCC2)CC(CC(=O)NCCCN(C)C)C(=O)N1Cc1ccc(C(C)(C)C)cc1` (stereo not drawn): 35.5%; for `Cc1cc(Cl)ccc1-c1nc(NCCN(C)C)nc2ccsc12`: -28.3%; for `O=[N+]([O-])/C=C/c1ccc2c(ccn2Cc2ccccc2)c1`: -54.4% (active).
With `O=C1NC[C@H](CCCCN2C[C@H](Cc3ccc(O)cc3)N(CCc3ccccc3)C(=O)C2=O)N(CCc2ccccc2)C1=O`, the max response, negative = inhibition was 4.98%.
In the case of `O=C(CCCN1CCc2[nH]c3ccc(F)cc3c2C1)c1ccc(F)cc1`, the max response, negative = inhibition is -89.2% (active).
As for `COc1ccccc1NC(=O)C1CCN(C(=O)c2ccc(C(C)(C)C)cc2)CC1`, the max response, negative = inhibition is -52% (active).
As to `CCNC(=O)N1CCCC(C(=O)c2ccc(-c3ccccc3)cc2)C1` (stereo not drawn), the max response, negative = inhibition is 10.6%.
As for `CN(C)CCOc1ccc(Cl)cc1C(C)(C)C`, the max response, negative = inhibition is -51.2% (active).
Turning to `Cc1ccc(S(=O)(=O)N2CC3C(=O)C[C@@H](c4ccccc4Cl)N(S(=O)(=O)c4ccc(C)cc4)C3CC2c2ccccc2)cc1` (stereo partly drawn), the max response, negative = inhibition was 9.92%.
In the case of `CCC(C)CN1C(=O)CSCC1(C)C(=O)NCc1ccccc1` (stereo not drawn) it was 6.99%; in that of `O=C(Nc1ccc2c(c1)OCCO2)C1c2ccccc2OCC(=O)N1Cc1ccccn1` (stereo not drawn), 33.3%.
With `COc1cc(CNCc2ccc(OC)c3ccccc23)cc(OC)c1OC`, the max response, negative = inhibition is 4.84%.
On to `Cn1c(C(=O)NCCCN2CCN(c3cccc(Cl)c3)CC2)cc2c(=O)n(C)c3ccccc3c21`, for which the max response, negative = inhibition is -103% (active).
In the case of `Cc1ccc(Cn2c(C)c(C(=O)NCc3ccccc3C(F)(F)F)sc2=O)cc1` it was 11.8%; in that of `S=C(NCCc1ccccc1)N1CCn2cccc2C1c1ccncc1` (stereo not drawn), 6.2%; in that of `Cc1ccccc1NC(=O)Cc1nc(COC(=O)CNC(=O)c2ccc(Cl)cc2Cl)cs1`, -6.28%.
Regarding `CC1(Cc2ccccc2C#N)C(=O)Nc2ccc(-c3ccc4[nH]ccc4c3)cc21` (stereo not drawn), the max response, negative = inhibition was -15.9%.
With `C[C@@H]1CN([C@@H](C)CO)C(=O)CCCn2nncc2CO[C@H]1CN(C)C(=O)Nc1ccc(C(F)(F)F)cc1`, the max response, negative = inhibition was -16.1%.
In the case of `CCC1(c2ccccc2)NC(=O)N(CC(=O)c2ccc3c(c2)OCO3)C1=O` (stereo not drawn), the max response, negative = inhibition is 4.79%.
On to `COc1ccccc1NC(=O)[C@H](COCc1ccccc1)NC(=O)OC(C)(C)C`, for which the max response, negative = inhibition was 13.5%.
The same measure for `CCCN1C2CCCC1CC(NC(=O)c1cccc(OC)c1)C2` (stereo not drawn): 9.66%; for `Cc1ccc(CN2CCN(/N=C/c3cccnc3)CC2)c(C)c1`: -15%.
With `Cc1ccc(NC(=S)N(Cc2ccco2)C(C)c2cccs2)cc1` (stereo not drawn), the max response, negative = inhibition is 10.5%.
For the molecule `O=C1c2ccccc2-c2ccccc2NC1O` (stereo not drawn), the max response, negative = inhibition was 0%.
Consider `COc1ccc(-c2csc(Nc3cccc(C)n3)n2)cc1OC`, for which the max response, negative = inhibition is 42.5%.
For `COc1cc(C(CCN2CCN(c3ccccc3)CC2)c2c(OC)cc(OC)c3ccc(=O)oc23)cc(OC)c1OC` (stereo not drawn), the max response, negative = inhibition is -84.7% (active).
